We go through 19 molecules from PubChem BioAssay (NCATS).

Where “and” joins values, the source holds several entries; their conditions need not be identical. Equal values may be shown once. Results filed as inconclusive are left out. Unmarked numbers belong to inactive results. Calls follow the shape of the dose curve; as a rule, active = well fitted curve in the direction sought with a large enough effect; inconclusive = small, poorly fitted or top-dose-only effect, or another doubt; inactive = no such curve, though single readings can be large or run the other way.
% is scaled to controls: 0 for no effect and ±100 for the full control effect.

The nature of this assay: qHTS Assay for Identifying Gametocytocidal Compounds (AID 743244).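 Also: actives lower the fluorescent signal which means gametocytes are killed.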 The note with it: P. falciparum 3D7 stage III-V gametocytes, alamarBlue, 72 h; max response: active compounds read low. In outline: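 Using 20,000 stage III–V 3D7 gametocytes per well, compounds were incubated 72 h under 37 °C/5% CO2. Viability was then assessed by 24 h alamarBlue reduction, measured fluorometrically at 525/598 nm.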
On to `O=C(Oc1ccccc1C(=O)O)c1ccccc1O`, for which the max response is -1.86%.
As to `CC[C@@]1(c2ccccc2)NC(=O)N(C)C1=O`, the max response is 7.9%.
As for `CCOc1nc2cccc(C(=O)O)c2n1Cc1ccc(-c2ccccc2-c2nn[nH]n2)cc1`, the figure is 5.7%; as for `CCCCCCCCCCCCCCCCCCOCC(O)CO` (centres undefined), 1.98%; as for `OCC(CO)N[C@H]1C[C@](O)(CO)[C@@H](O)[C@H](O)[C@H]1O`, 7.19%.
As for `c1ccc2c(CC3=NCCN3)cccc2c1`, the max response was 1.75% and 3.04% and -11%.
The same measure for `COc1cc(C(=O)N2CCOCC2)cc(OC)c1OC`: -5.92% and 13.8%; for `Cc1ccc(C(C)C)cc2c(C)ccc1-2`: 3.45%.
With `Cn1c(=O)c2c(ncn2CC2OCCO2)n(C)c1=O`, the max response is 2.6%.
The same measure for `O=S(=O)(O)c1cc(I)c(O)c2ncccc12`: 5.64%; for `CC1(C)Oc2ccc(C#N)cc2[C@@H](N2CCCC2=O)[C@@H]1O`: -8.5% and 8.76%.
Turning to `CC(=O)Oc1ccc(C2(c3ccc(OC(C)=O)cc3)C(=O)Nc3ccccc32)cc1`, the max response was -4.55% and 20.8%.
As for `Cc1cc2c(cc1S(N)(=O)=O)S(=O)(=O)CCC2`, the figure is 20.4%; as for `C[C@@H](O)[C@H](N)C(=O)O`, 6.39%.
The same measure for `CCCCN1CCCC[C@H]1C(=O)Nc1c(C)cccc1C`: 12.1%.
As for `Cc1cc(C(C#N)c2ccc(Cl)cc2)c(Cl)cc1NC(=O)c1cc(I)cc(I)c1O` (centres undefined), the max response is 0.496%.
Consider `CN(C)CCN(Cc1ccccc1)c1ccccn1`, for which the max response is -8.07%.
For the molecule `CC(C)(C)C(=O)NCCCC(=O)O`, the max response was 2.51%.
The same measure for `Nc1ccc(S(=O)(=O)Nc2ccc(Cl)nn2)cc1`: 13.8% and 15.1%.
